Reference: PubChem BioAssay AID1159580 (chemical genetic matrix, 2015)
Where “and” joins values, the source holds several entries; their conditions need not be identical. Equal entries are not always repeated. About 2,000 (36%) of roughly 5,500 compounds were called active. Another 18% or so got no clear call; they are omitted. Rule as the data show it: active = normalized growth mostly below about 0.91 (no sharp cut-off); inconclusive = no clear call, values can overlap the other calls; inactive = mostly above about 0.92. The list shows a part of the results.

Test: chemical genetic growth profiling, strain panel (AID 1159580);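 also: tested at 20 µM; growth read once vehicle control cultures reached saturation at 30 °C; 1 = growth at the plate median or of vehicle wells; lower values mean less growth of the strain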
Settings: S. cerevisiae deletion strains, growth OD

Measured: normalized growth

Cc1cccc(C)c1OCC(C)N (stereo not drawn)
inactive: locus YAL013W, strain DEP1, stronger effect = lower value 0.993 | locus YAL021C, strain ccr4, stronger effect = lower value 0.986 | locus YAL026C, strain drs2, stronger effect = lower value 1.01 | locus YAL030W, strain snc1, stronger effect = lower value 1 | locus YAL040C, strain CLN3, stronger effect = lower value 0.998 | locus YBL061C, strain skt5, stronger effect = lower value 1 | locus YBR009C, strain hhf1, stronger effect = lower value 1.01 | locus YBR021W, strain FUR4, stronger effect = lower value 0.997 | locus YBR023C, strain chs3, stronger effect = lower value 1 | locus YBR171W, strain sec66, stronger effect = lower value 1.02 | locus YBR229C, strain ROT2, stronger effect = lower value 0.998 | locus YBR231C, strain swc5, stronger effect = lower value 1.02 | locus YBR279W, strain paf1, stronger effect = lower value 1.01 | locus YCL011C, strain gbp2, stronger effect = lower value 1 | locus YCL016C, strain dcc1, stronger effect = lower value 1.01 | locus YCL029C, strain bik1, stronger effect = lower value 0.987 | locus YCL061C, strain MRC1 (second series), stronger effect = lower value 0.997 | locus YCL061C, strain MRC1, stronger effect = lower value 1.01 | locus YCL069W, strain vba3, stronger effect = lower value 1.01 | locus YCR088W, strain abp1, stronger effect = lower value 1 | locus YDL005C, strain med2, stronger effect = lower value 1.01 | locus YDL035C, strain GPR1, stronger effect = lower value 1 | locus YDL040C, strain nat1, stronger effect = lower value 1.01 | locus YDL074C, strain BRE1, stronger effect = lower value 1.05 | locus YDL101C, strain DUN1, stronger effect = lower value 1.02 | locus YDL134C, strain PPH21, stronger effect = lower value 0.983 | locus YDL185W, strain tfp1, stronger effect = lower value 0.95 | locus YDL192W, strain arf1, stronger effect = lower value 0.991 | locus YDR001C, strain nth1, stronger effect = lower value 1 | locus YDR069C, strain doa4, stronger effect = lower value 1.01 | locus YDR101C, strain arx1, stronger effect = lower value 0.996 | locus YDR137W, strain rgp1, stronger effect = lower value 1.01 | locus YDR159W, strain sac3, stronger effect = lower value 1.01 | locus YDR162C, strain NBP2, stronger effect = lower value 0.979 | locus YDR195W, strain ref2 0.998 | locus YDR297W, strain sur2, stronger effect = lower value 1.01 | locus YDR318W, strain mcm21, stronger effect = lower value 0.99 | locus YDR334W, strain swr1, stronger effect = lower value 1.01 | locus YDR335W, strain msn5, stronger effect = lower value 1.01 | locus YDR363W, strain ESC2, stronger effect = lower value 0.97 | locus YDR388W, stronger effect = lower value 1.01 | locus YDR392W, strain spt3, stronger effect = lower value 1.01 | locus YDR502C, strain sam2, stronger effect = lower value 1 | locus YEL003W, strain gim4, stronger effect = lower value 1.01 | locus YEL037C, strain rad23, stronger effect = lower value 0.992 | locus YEL061C, strain CIN8 (second series), stronger effect = lower value 1 | locus YEL061C, strain CIN8, stronger effect = lower value 0.991 | locus YER002W, strain NOP16, stronger effect = lower value 1.01 | locus YER015W, strain faa2, stronger effect = lower value 1.02 | locus YER016W, strain bim1, stronger effect = lower value 1.01 | locus YER110C, stronger effect = lower value 0.98 | locus YER111C, strain swi4, stronger effect = lower value 1.02 | locus YER155C, strain BEM2 (second series), stronger effect = lower value 1.02 | locus YER155C, strain BEM2, stronger effect = lower value 0.999 | locus YER167W, strain BCK2, stronger effect = lower value 1.01 | locus YFR010W, strain ubp6, stronger effect = lower value 1.02 | locus YGL078C, strain dbp3, stronger effect = lower value 0.977 | locus YGL086W, strain mad1, stronger effect = lower value 1.01 | locus YGL167C, strain pmr1, stronger effect = lower value 1 | locus YGL173C, strain kem1, stronger effect = lower value 1.02 | locus YGL227W, strain vid30, stronger effect = lower value 1.01 | locus YGL240W, strain doc1, stronger effect = lower value 1.02 | locus YGL248W, strain PDE1, stronger effect = lower value 1.01 | locus YGL253W, strain hxk2, stronger effect = lower value 1.01 | locus YGR135W, strain pre9, stronger effect = lower value 0.975 | locus YGR252W, strain gcn5, stronger effect = lower value 1.01 | locus YHR013C, strain ard1, stronger effect = lower value 1.01 | locus YHR027C, strain rpn1, stronger effect = lower value 1.01 | locus YHR030C, strain SLT2, stronger effect = lower value 0.977 and 0.988 | locus YHR079C, strain IRE1 (second series), stronger effect = lower value 0.983 | locus YHR079C, strain IRE1, stronger effect = lower value 0.994 | locus YHR094C, strain hxt1, stronger effect = lower value 0.999 | locus YHR129C, strain ARP1, stronger effect = lower value 0.999 | locus YHR142W, strain chs7, stronger effect = lower value 1 | locus YHR200W, strain rpn10, stronger effect = lower value 0.973 | locus YIL066C, strain RNR3, stronger effect = lower value 1.01 | locus YIL073C, strain SPO22, stronger effect = lower value 0.862 | locus YIL125W, strain kgd1, stronger effect = lower value 0.995 | locus YIR030C, strain dcg1, stronger effect = lower value 0.987 | locus YJL092W, strain hpr5, stronger effect = lower value 1.01 | locus YJL095W, strain BCK1 (second series), stronger effect = lower value 1 | locus YJL095W, strain BCK1, stronger effect = lower value 1.05 and 0.977 | locus YJL115W, strain asf1, stronger effect = lower value 1.01 | locus YJL129C, strain trk1, stronger effect = lower value 1.02 | locus YJL134W, strain LCB3, stronger effect = lower value 0.987 | locus YJL154C, strain vps35, stronger effect = lower value 1.01 | locus YJL164C, strain tpk1, stronger effect = lower value 1.01 | locus YJL166W, strain qcr8, stronger effect = lower value 1 | locus YJL168C, strain set2, stronger effect = lower value 0.997 | locus YJL187C, strain SWE1 (second series), stronger effect = lower value 1.01 | locus YJL187C, strain SWE1, stronger effect = lower value 1 | locus YJR043C, strain POL32, stronger effect = lower value 1 | locus YJR066W, strain TOR1, stronger effect = lower value 0.96
